Source: PubChem BioAssay AID1159580 (chemical genetic matrix, 2015)
The whole screen tested about 5,500 compounds, of which about 2,000 (36%) were called active. Roughly 18% stayed inconclusive and do not appear here. Cut-off read from the data, not from the text of the source: active = normalized growth mostly below about 0.91 (no sharp cut-off); inconclusive = no clear call, values can overlap the other calls; inactive = mostly above about 0.92. This is one part of the list.

Test: chemical genetic growth profiling, strain panel (AID 1159580);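 note: tested at 20 µM; growth read once vehicle control cultures reached saturation at 30 °C; 1 = growth at the plate median or of vehicle wells; lower values mean less growth of the strain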
Details: S. cerevisiae deletion strains, growth OD
[1] = locus YAL013W, strain DEP1, stronger effect = lower value
[2] = locus YBR229C, strain ROT2, stronger effect = lower value
[3] = locus YDL101C, strain DUN1, stronger effect = lower value
[4] = locus YDL134C, strain PPH21, stronger effect = lower value
[5] = locus YDR150W, strain NUM1, stronger effect = lower value
[6] = locus YEL061C, strain CIN8, stronger effect = lower value
[7] = locus YGR078C, strain PAC10, stronger effect = lower value
[8] = locus YGR229C, strain SMI1, stronger effect = lower value
[9] = locus YHR030C, strain SLT2, stronger effect = lower value
[10] = locus YHR087W, strain rtc3, stronger effect = lower value
[11] = locus YJL187C, strain SWE1, stronger effect = lower value
[12] = locus YJR043C, strain POL32, stronger effect = lower value
[13] = locus YJR075W, strain HOC1, stronger effect = lower value
[14] = locus YLR039C, strain RIC1, stronger effect = lower value
[15] = locus YLR058C, strain SHM2 (second series), stronger effect = lower value
[16] = locus YLR085C, strain ARP6, stronger effect = lower value
[17] = locus YLR262C, strain YPT6, stronger effect = lower value
[18] = locus YML094W, strain GIM5, stronger effect = lower value
[19] = locus YMR219W, strain ESC1, stronger effect = lower value
[20] = locus YMR263W, strain SAP30, stronger effect = lower value
[21] = locus YNL128W, strain TEP1, stronger effect = lower value
[22] = locus YNL153C, strain GIM3, stronger effect = lower value
[23] = locus YNL298W, strain CLA4 (second series), stronger effect = lower value
[24] = locus YNL322C, strain KRE1, stronger effect = lower value
[25] = locus YNR030W, strain Alg12, stronger effect = lower value
[26] = locus YPL055C, strain LGE1, stronger effect = lower value
[27] = locus YPL241C, strain CIN2, stronger effect = lower value
[28] = locus YPR135W, strain CTF4, stronger effect = lower value

Measured: normalized growth

COc1ccc(OCC(N)=O)cc1
inactive: [1] 1.01 | [2] 1.02 | locus YCL061C, strain MRC1, stronger effect = lower value 1.01 | [3] 1.01 | [4] 1.01 | [5] 0.898 | [6] 1.03 | [7] 1.01 | [8] 1.01 | [9] 1.07 | [10] 1.01 | [11] 1.01 | [12] 1.02 | [13] 1.04 | [14] 1.02 | [15] 1.02 | [16] 1.05 | [17] 1.04 | [18] 1.02 | [19] 1.01 | [20] 0.996 | locus YMR307W, strain GAS1, stronger effect = lower value 1.07 | [21] 1.01 | [22] 1.01 | [23] 1.03 | [24] 1.03 | [25] 1.02 | locus YOL006C, strain TOP1, stronger effect = lower value 1.01 | [26] 1.01 | [27] 1.02 | [28] 1.04

COc1ccc2c(c1)CCCN2C(=O)NC(=O)c1c(F)cccc1Cl
inactive: [1] 1 | [2] 1.01 | [3] 1.04 | [4] 0.984 | [5] 1.07 | [6] 0.998 | [7] 1.02 | [9] 1.06 | [10] 0.95 | [12] 1.04 | [13] 0.997 | [14] 0.967 | [15] 0.975 | [16] 1 | [17] 0.925 | [18] 0.973 | [19] 0.997 | [20] 1.04 | [21] 1.01 | [22] 1.03 | [23] 1.03 | [24] 0.998 | [25] 1 | [26] 0.98 | [27] 1.02 | [28] 1.05

COc1ccc(C(=O)C2CCNCC2)cc1
inactive: [1] 0.991 | [2] 0.974 | [3] 0.972 | [5] 1.03 | [6] 1.01 | [7] 0.99 | [8] 1.01 | [9] 1.06 | [10] 0.974 | [11] 1 | [12] 1.01 | [13] 1.01 | locus YKL190W, strain CNB1, stronger effect = lower value 1 | [14] 1 | [15] 0.988 | [16] 1.09 | [17] 0.998 | [18] 0.969 | [19] 0.998 | [20] 1.02 | [21] 0.983 | [22] 1.02 | [23] 0.998 | [24] 1 | [25] 1.01 | [26] 1.01 | [27] 1.07 | [28] 0.995
